Records with an inconclusive call do not appear. Where a structure was tested more than once in an assay, its records may differ in their call. Calls of active or inactive are those of the source. Unless noted, cut-off not given; nearly all actives show AC50 up to about 26 µM.
What was measured:
[1] = viability loss with induced miR-34 in A549 – imaging, A549 dox-inducible miR-34, nuclei and caspase counts, primary screen (AID 1347080;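 active means compounds whose cell count with miR-34 switched on is under 0.7 times the count with it off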); conditions: A549 miR-34 inducible, Hoechst nuclei count, 48 h
[2] = viability loss in pontine glioma line – cell-based, SU-DIPG-XVII, MIPE5.0, CellTiter-Glo, qHTS, dose response (AID 1347060); conditions: CellTiter-Glo ATP luminescence;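 on AC50: cells exposed to compound for 48 hours before viability readout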
[3] = viability loss in pontine glioma line – cell-based, SU-DIPG-XIII, MIPE5.0, CellTiter-Glo, qHTS, dose response (AID 1347064; cut-off not given, nearly all actives have AC50 up to about 23 µM;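 on AC50: cells exposed to compound for 48 hours before the viability read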); conditions: CellTiter-Glo ATP luminescence
[4] = viability loss in pontine glioma line – cell-based, SU-DIPG-XXV, MIPE5.0, CellTiter-Glo, qHTS, dose response (AID 1347065); conditions: CellTiter-Glo ATP luminescence;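 further: cells exposed to compound for 48 hours before ATP readout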
[5] = growth inhibition of DIPG cells – cell-based, MIPE5.0 library, qHTS (AID 1347068; cut-off not given, nearly all actives have IC50 up to about 30 µM;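 on IC50: cells exposed to compound for 48 hours before viability readout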); conditions: SU-DIPG-XXV viability
[6] = viability loss in pontine glioma line – cell-based, SU-DIPG-XIII, MIPE4.0, CellTiter-Glo, qHTS, dose response (AID 1347061; cut-off not given, nearly all actives have AC50 up to about 37 µM;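 further: cells exposed to compound for 48 hours before readout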); conditions: CellTiter-Glo ATP luminescence
[7] = viability loss in pontine glioma line – cell-based, JHH-DIPG-1, MIPE4.0, CellTiter-Glo, qHTS, dose response (AID 1347062; cut-off not given, nearly all actives have AC50 up to about 27 µM;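 on AC50: cells exposed to compound for two days before readout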); conditions: JHH-DIPG-1 viability, CellTiter-Glo ATP luminescence
[8] = viability loss in pontine glioma line – cell-based, SU-DIPG-IV, MIPE4.0, CellTiter-Glo, qHTS, dose response (AID 1347063; cut-off not given, nearly all actives have AC50 up to about 30 µM;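 further: compound exposure lasted 48 hours before the viability readout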); conditions: CellTiter-Glo ATP luminescence
[9] = growth inhibition of DIPG cells – cell-based, MIPE4.0 library, CellTiter-Glo luminescence, qHTS (AID 1347066; cut-off not given, nearly all actives have AC50 up to about 30 µM;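 further: cells exposed to compound for 48 hours before readout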); conditions: SU-DIPG-VI viability, CellTiter-Glo ATP luminescence
[10] = JHH-DIPG-1 glioma cell viability, MIPE5.0 library, CellTiter-Glo luminescence, qHTS (AID 1347067); conditions: JHH-DIPG-1 glioma viability, CellTiter-Glo ATP luminescence;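 further: cells exposed to compound for 48 hours before readout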
[11] = compounds altering HSF1 focus formation in cells – imaging, Selleck Cancer Library (AID 1347162; in the data active means plate-normalised HSF1 focus index below about 0.46); conditions: human cells, HSF1 nuclear foci imaging, at 10 µM; SSMD: measured here: HSF1 foci SSMD mean; cell count: measured here: cell number; plate-normalised HSF1 focus index: stronger effect = lower value
[12] = MELAS cybrid and Rieske KO viability enhancers – cell-based, MELAS cybrids, Rieske KO mouse fibroblasts, CellTiter-Glo, primary screen (AID 1508586;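 active means mean z-score across replicates of 1.96 or higher in either the MELAS or the Rieske mutant cell line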;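 further: z relative to plate mean and SD of compound and empty wells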); conditions: low glucose
[13] = drug combination growth inhibition, ovarian cancer – cell-based, oncology-focused library, rucaparib conditional, profiling panel (AID 1508598;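 active means normalized viability below 100% at a tested concentration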); conditions: patient-derived ovarian cancer cells, CellTiter-Glo viability, 144 h, stronger effect = lower value
[14] = stronger effect = lower value, cell number ratio, induced over uninduced
[15] = measured here: relative caspase fold change +Dox/-Dox
[16] = measured here: total cells with miR-34 induction, stronger effect = lower value
[17] = measured here: total cells without miR-34 induction

O=c1cc(N2CCNCC2)oc2c(-c3ccccc3)cccc12
8040: cell count [1, 17]
1.21: fold change [1, 15]
inactive: fold change [1, 14] 0.968
7780: cell count [1, 16]

Cc1cc(C)c(CNC(=O)c2cc(-c3ccc(N4CCN(C)CC4)nc3)cc3c2c(C)cn3C(C)C)c(=O)[nH]1
active: AC50 [2] 20900 nM | AC50 [4] 26300 nM
inactive: outcome [2] | outcome [3] | outcome [5]

CC(C)S(=O)(=O)c1ccc2nccc(Nc3ccc4scnc4c3)c2c1
active: AC50 [2] 16600 nM

COC(=O)C1=C(C)NC(c2ncc(F)cc2F)=N[C@H]1c1ccc(F)cc1Cl
active: AC50 [2] 23500 nM

C[C@@H](Oc1ccc2[nH]nc(/C=C/c3cnn(CCO)c3)c2c1)c1c(Cl)cncc1Cl
active: AC50 [2] 29.5 nM | AC50 [6] 418 nM | AC50 [7] 20900 nM | AC50 [8] 5900 nM | AC50 [3] 14.8 nM | AC50 [4] 10.5 nM | AC50 [9] 16600 nM | AC50 [10] 468 nM | IC50 [5] 2090 nM

CC(C)(C)C[C@H]1N[C@@H](C(=O)NC2CCC(O)CC2)[C@H](c2cccc(Cl)c2F)[C@@]12C(=O)Nc1cc(Cl)ccc12 (stereo partly drawn)
active: AC50 [2] 23500 nM

O=C(NC1CC1)c1cccc(-c2ccc3c(NC(=O)C4CC4)n[nH]c3c2)c1
active: AC50 [2] 10500 nM | AC50 [6] 4690 nM | AC50 [7] 9350 nM | AC50 [8] 11800 nM | AC50 [3] 8330 nM

COc1ccc2c(OCc3nnc4ccc(-c5ccccc5)nn34)ccnc2c1
inactive: outcome [2] | outcome [6] | outcome [7] | outcome [8] | outcome [3] | outcome [4] | outcome [9] | outcome [10] | outcome [5]

NCC(=O)Nc1cncc(-c2nn3c(=O)cc(N4CCNCC4)nc3s2)c1
inactive: outcome [2]

CCCCC(=O)OCC(=O)[C@]1(O)Cc2c(O)c3c(c(O)c2[C@@H](O[C@H]2C[C@H](NC(=O)C(F)(F)F)[C@H](O)[C@H](C)O2)C1)C(=O)c1c(OC)cccc1C3=O
active: AC50 [2] 1660 nM

N#CNC(=NCCCCCCOc1ccc(Cl)cc1)Nc1ccncc1
active: AC50 [2] 29.5 nM | AC50 [6] 4.69 nM | AC50 [7] 1.32 nM | AC50 [8] 4.69 nM | AC50 [3] 8.33 nM | AC50 [4] 13.2 nM | AC50 [9] 5.26 nM | AC50 [10] 14.8 nM

CN(C(=O)CNC(=O)/C=C/c1cccc(Cl)c1)C1CCS(=O)(=O)CC1
active: AC50 [2] 1050 nM

CN(C)c1ccc2cc(C(=O)N[C@@H](CCCN=C(N)CCl)C(=O)NCc3ccccc3)ccc2c1
active: AC50 [2] 8330 nM | AC50 [6] 16600 nM | AC50 [7] 13200 nM | AC50 [8] 7430 nM | AC50 [3] 2630 nM | AC50 [4] 9340 nM | AC50 [9] 16600 nM | AC50 [10] 8330 nM

C=CCNc1c(O)cc2c(O)c1C[C@@H](C)C[C@H](OC)[C@H](O)[C@@H](C)/C=C(/C)[C@H](OC(N)=O)[C@@H](OC)/C=C\C=C(\C)C(=O)N2
active: AC50 [2] 525 nM | AC50 [6] 1050 nM | AC50 [7] 332 nM | AC50 [8] 148 nM | AC50 [3] 1660 nM | AC50 [4] 3720 nM | AC50 [9] 14800 nM | AC50 [10] 468 nM

C=CC(=O)N1CCc2ccc(-n3c(=O)ccc4cnc5ccc(-c6cnn(C)c6)cc5c43)cc21
active: AC50 [2] 229 nM | AC50 [6] 8330 nM | AC50 [7] 7430 nM | AC50 [8] 2350 nM | AC50 [3] 72.3 nM | AC50 [4] 144 nM | AC50 [9] 3720 nM | AC50 [10] 1150 nM

OC[C@H]1O[C@@H](n2cnc3c2NC=NC[C@H]3O)C[C@@H]1O
inactive: outcome [2] | outcome [6] | outcome [7] | outcome [8] | outcome [3] | outcome [4] | outcome [9] | outcome [10] | outcome [5]

Cc1cnc(Nc2ccc(F)cc2Cl)nc1-c1c[nH]c(C(=O)N[C@H](CO)c2cccc(Cl)c2)c1
active: AC50 [2] 1320 nM | AC50 [6] 18700 nM | AC50 [7] 833 nM | AC50 [8] 469 nM | AC50 [3] 1320 nM | AC50 [4] 2090 nM | AC50 [9] 18700 nM | AC50 [10] 833 nM | IC50 [5] 9340 nM

C=CC(=O)Nc1cccc(Oc2nc(Nc3ccc(N4CCN(C)CC4)cc3OC)ncc2Cl)c1
0.924: fold change [1, 15]
active: AC50 [2] 3320 nM | AC50 [7] 20900 nM | AC50 [8] 14800 nM | AC50 [3] 6610 nM | AC50 [4] 4170 nM | AC50 [9] 16600 nM | AC50 [10] 8330 nM | IC50 [5] 2630 nM
-3.65: SSMD [11]
4420: cell count [1, 16]
5250: cell count [1, 17]
5190: cell count [11]
0.584: z-score ([12]; Rieske KO mouse fibroblast survival, CellTiter-Glo 72 h)
inactive: outcome [6] | fold change [1, 14] 0.841 | plate-normalised HSF1 focus index [11] 0.843 | z-score ([12]; MELAS cybrid survival, CellTiter-Glo 48 h, stronger effect = higher value) -0.337 | viability ([13]; at 0.000305 µM, OCI-C5x cells, with rucaparib 10 µM, 100% = cells with rucaparib alone) 115% | viability ([13]; at 0.000305 µM, OCI-C5x cells, without rucaparib) 104% | viability ([13]; at 0.000305 µM, OCI-P5x cells, with rucaparib 20 µM, 100% = cells with rucaparib alone) 114% | viability ([13]; at 0.000305 µM, OCI-P5x cells, without rucaparib) 112% | viability ([13]; at 0.00122 µM, OCI-C5x cells, with rucaparib 10 µM, 100% = cells with rucaparib alone) 117% | viability ([13]; at 0.00122 µM, OCI-C5x cells, without rucaparib) 120% | viability ([13]; at 0.00122 µM, OCI-P5x cells, with rucaparib 20 µM, 100% = cells with rucaparib alone) 108% | viability ([13]; at 0.00122 µM, OCI-P5x cells, without rucaparib) 114% | viability ([13]; at 0.00488 µM, OCI-C5x cells, with rucaparib 10 µM, 100% = cells with rucaparib alone) 107% | viability ([13]; at 0.00488 µM, OCI-C5x cells, without rucaparib) 118% | viability ([13]; at 0.00488 µM, OCI-P5x cells, with rucaparib 20 µM, 100% = cells with rucaparib alone) 119% | viability ([13]; at 0.00488 µM, OCI-P5x cells, without rucaparib) 118%

— PubChem BioAssay
